In test [1] the target is Catechol O-methyltransferase (Homo sapiens) (UniProt P21964). Kind of test: Confirmatory Screen for Target Class Profiling of Small Molecule Inhibitors of Methyltransferases (AID 1745852). Also: potency is read from the fitted curve at half-maximal effect. As to activity change, negative = inhibition: % is scaled to controls: 0 for no effect and ±100 for the full control effect. As to conditions: MTase-Glo luminescence, SAH detection, recombinant enzyme; measured here: COMT max response; stronger effect = lower value.
The target in test [2] is Guanidinoacetate N-methyltransferase (Homo sapiens) (UniProt Q14353). The description is as above. The note with it: MTase-Glo luminescence, SAH detection, recombinant enzyme; activity change, negative = inhibition: at 57.3 µM (top of the series) unless noted; series mostly up to 57.3 µM.
The target of test [3] is Nicotinamide N-methyltransferase (Homo sapiens) (UniProt P40261). The description is as above. The note with it: MTase-Glo luminescence, SAH detection, recombinant enzyme; measured here: NNMT max response; stronger effect = lower value.
Test [4] addresses Phenylethanolamine N-methyltransferase (Homo sapiens) (UniProt P11086). Described as above. As to conditions: MTase-Glo luminescence, SAH detection, recombinant enzyme; measured here: PNMT max response; stronger effect = lower value.
Test [5] can be described thus: NCATS anti-infectives library activity on HEK293 viability as a counter-qHTS vs the C. elegans viability qHTS (AID 1745854; active = well fitted cell-killing curve with a large enough effect;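 also: HEK293 cells exposed to compounds for 24 hr before the viability read; % is scaled to controls: 0 for no effect and ±100 for the full control effect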). The note with it: HEK293 viability counter-screen; series mostly up to 41.8 µM. The essentials:
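Cytotoxicity in human HEK293 cells is measured by ATP-dependent CellTiter-Glo luminescence following a 24 hr incubation with titrated library compounds at 37C. Top final concentration is 41.7 uM.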
Background: Quantitative high-throughput screening tests each substance at several concentrations.

“And” between values parts separate entries of the source, which are not always exact repeats. Identical values can stand only once. Results filed as inconclusive are left out. The source made the active and inactive calls. Unless noted, calls follow the shape of the full dose curve.

The source of these data is PubChem BioAssay (NCATS).

Sequence of Phenylethanolamine N-methyltransferase (Homo sapiens) (P11086 whole entry, looked up): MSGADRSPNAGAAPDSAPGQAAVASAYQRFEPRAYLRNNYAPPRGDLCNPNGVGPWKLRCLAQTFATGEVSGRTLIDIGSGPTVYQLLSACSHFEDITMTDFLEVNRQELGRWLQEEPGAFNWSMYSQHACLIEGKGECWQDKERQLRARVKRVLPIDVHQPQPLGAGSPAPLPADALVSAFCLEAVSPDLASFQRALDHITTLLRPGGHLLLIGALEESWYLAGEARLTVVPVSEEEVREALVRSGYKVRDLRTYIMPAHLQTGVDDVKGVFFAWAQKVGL
Sequence of Nicotinamide N-methyltransferase (Homo sapiens) (P40261 whole entry, looked up): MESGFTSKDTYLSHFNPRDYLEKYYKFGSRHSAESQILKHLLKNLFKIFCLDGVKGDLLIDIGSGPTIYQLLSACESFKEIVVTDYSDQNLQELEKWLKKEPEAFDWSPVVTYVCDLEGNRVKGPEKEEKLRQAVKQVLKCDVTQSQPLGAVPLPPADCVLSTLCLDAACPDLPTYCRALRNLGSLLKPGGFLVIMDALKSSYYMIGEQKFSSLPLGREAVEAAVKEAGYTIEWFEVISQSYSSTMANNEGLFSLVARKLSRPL
Sequence of Catechol O-methyltransferase (Homo sapiens) (P21964 whole entry, looked up): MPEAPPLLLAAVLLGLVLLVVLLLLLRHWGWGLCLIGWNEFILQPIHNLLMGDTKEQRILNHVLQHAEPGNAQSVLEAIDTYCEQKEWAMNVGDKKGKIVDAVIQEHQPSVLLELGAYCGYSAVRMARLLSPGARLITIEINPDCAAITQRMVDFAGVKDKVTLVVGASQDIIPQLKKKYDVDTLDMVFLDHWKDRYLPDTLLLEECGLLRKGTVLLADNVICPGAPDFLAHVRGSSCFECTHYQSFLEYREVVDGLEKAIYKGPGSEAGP

As for `COC(=O)C1=CO[C@@H](O[C@@H]2O[C@H](COC(=O)/C=C/c3cc(OC)c(O)c(OC)c3)[C@@H](O)[C@H](O)[C@H]2O)[C@@H]2C(CO)=CC[C@H]12`, the activity in test [1] is -58.2%; in test [3] it was -2.91%; in test [4], -3.37%. Further, the activity change, negative = inhibition in test [2] was -6.4% [at 19.1 µM].
For `O=C(O[C@@H]1O[C@H](CO)[C@@H](O)[C@H](O)[C@H]1O)c1c(O)cc(O)cc1/C=C/c1ccccc1` the same measures were -66.4%, -2.64%, -9.3% and 2.61% [at 29.8 µM].
As to `CNC1CCN(C(Cc2cccc(-c3ccncc3)c2)C(=O)c2sc3c(F)ccc(F)c3c2Cl)CC1` (configuration not stated), the activity in test [1] is -12.3%; in test [3] it was -78%; in test [4], -11.9%. In addition, the Potency in test [2] is 48.2 µM (active).
In the case of `O=C(O)CCc1cccc(O[C@@H]2O[C@H](CO)[C@@H](O)[C@H](O)[C@H]2O)c1O`, the activity in test [1] is -71.6%; in test [3], 0.392%; in test [4], -5.98%. Besides, in test [2], the activity change, negative = inhibition was found to be 0.429%.
`CC(C)N(C[C@H]1O[C@@H](n2cnc3c(N)ncnc32)[C@H](O)[C@@H]1O)C1CC(CCc2nc3ccc(C(C)(C)C)cc3[nH]2)C1` (some centres not stated): the activity was -14.6% and -12.5% in test [1]; -85.8% and -82.8% in test [3]; -90.9% and -89.3% in test [4]. Besides, the Potency in test [2] was 30.4 µM (active). For the same compound, the activity change, negative = inhibition in test [2] is -3.18%.
`CC1=CC(=O)CC(C)(C)C1CCC(C)OC1OC(COC(=O)c2cc(O)c(O)c(O)c2)C(O)C(O)C1O` (configuration not stated): the results for the activity in test [1], in test [3] and in test [4] were -58.9%, 2.37% and 0%, respectively. For the same compound, the activity change, negative = inhibition in test [2] amounted to 0% [at 29.8 µM].
Turning to `C=Cc1cc(O)cc2nc(-c3ccc(O)c(F)c3)oc12`, the activity was -54.6% in test [1], -36% in test [3] and -50.4% in test [4]. Further, the Potency in test [2] was 30.4 µM (active).
For `COc1cc2c(Nc3ccc(Cl)c(Cl)c3F)ncnc2cc1OCC1C[C@@H]2CN(C)C[C@@H]2C1` (some centres not stated) the same measures were -81.3%, -73.4%, -80.2% and 24.1 µM (active).
For `COc1cc(/C=C/c2cc(O)cc(O[C@@H]3O[C@H](CO)[C@@H](O)[C@H](O)[C@H]3O)c2)ccc1O`, the activity is -45% in test [1], -2.24% in test [3] and 1.65% in test [4]. The activity change, negative = inhibition in test [2] amounted to 0.569% [at 29.8 µM].
For `COc1cc(N2CCC(O)CC2)ccc1Nc1cc(Nc2ccccc2S(=O)(=O)C(C)C)c2cc[nH]c2n1` the same measures were 2.25%, -6.54%, 0.382% and 0%.
In the same order, the values of `Cc1ccc2c(c1)C=Cc1cc(C)ccc1C2c1cn(Cc2ccc(C(=O)Nc3nn[nH]n3)o2)c(=O)[nH]c1=S` are -11%, -18.9%, -2.77% and -0.0663%.
Turning to `CCOC(=O)[C@H]1O[C@@H]1C(=O)N[C@@H](CC(C)C)C(=O)NCCC(C)C`, in test [5], the outcome was “inactive”.
Consider `CC1=CC(=O)CC(C)(C)C1(O)CCC(C)O` (configuration not stated), for which the activity in test [1] was -75.7%; in test [3] it was 0%; in test [4] it was 4.65%. Also, the activity change, negative = inhibition in test [2] was 2.94%.
In the case of `CC1CC(=O)C2=C(O1)OC1(C)CCC3C(C)(C)C=CC(=O)C3(C)C1C2` (configuration not stated), the activity in test [1] is -45.9%; in test [3], -84.9%; in test [4] it was -3%. Further, the activity change, negative = inhibition in test [2] was -4.08%.
In the same order, the values of `C=C(C)[C@H]1C[C@@H](O)C(=C)CC[C@@H](O)C(=C)[C@@H](O)C1` are -67%, 4.34%, 4.62% and 0%.
In the same order, the values of `COC(=O)C1=COC(OC2OC(CO)C(O)C(O)C2O)C2C1CC(OC(=O)C(O)CC(=O)O)C2C` (configuration not stated) are -63.4%, 1.84%, 1.07% and 1.08% [at 29.8 µM].
Regarding `OC[C@H]1O[C@@H](Oc2cc(O)cc(/C=C/c3ccc(O)cc3)c2)[C@H](O)[C@@H](O)[C@@H]1O`, the outcome in test [5] was “inactive”.
Regarding `CC1=CC(=O)C2C(C)(C)CCCC2(C)C12CCC1(COC(=O)C1)O2` (configuration not stated), the activity is -85.5% in test [1], -1.78% in test [3] and 3.04% in test [4]. Further, in test [2], the activity change, negative = inhibition came to 2.41%.
Regarding `Cc1nnc(C(C)C)n1C1CC2CCC(C1)N2CC[C@H](NC(=O)C1CCC(F)(F)CC1)c1ccccc1` (some centres not stated), the outcome in test [5] was “inactive”.
The same measure, in the same setting: the value for `CC(C)(O)CNc1nc(Nc2ccnc(C(F)(F)F)c2)nc(-c2cccc(C(F)(F)F)n2)n1` was “inactive”.
Turning to `CN1CCC(c2c[nH]c3ccc(NC(=O)c4ccc(F)cc4)cc23)CC1`, the activity is -8.83% in test [1], -3.82% in test [3] and -4.53% in test [4]. Moreover, in test [2], the activity change, negative = inhibition was -10.4%.
For `COc1cc(C(O)C(CO)Oc2ccc(CCCO[C@@H]3O[C@@H](C)[C@H](O)[C@@H](O)[C@H]3O)cc2OC)ccc1O` (some centres not stated) the same measures were -72.8%, -3.89%, -4.24% and -3.44% [at 29.8 µM].
For `C[C@@H]1O[C@@H](O[C@H]2[C@H](OC(=O)C34CCC(C)(C)CC3C3=CCC5C6(C)CC(O)C(O[C@@H]7O[C@H](CO)[C@@H](O)[C@H](O)[C@H]7O)C(C)(C(=O)O)C6CCC5(C)C3(CO)CC4)O[C@H](C)[C@H](O)[C@@H]2O)[C@H](O)[C@H](O)[C@H]1O[C@@H]1OC[C@@H](O)[C@H](O)[C@H]1O` (some centres not stated) the same measures were -46%, -3.41%, -2.81% and -4.58% [at 19.1 µM].
Take `Cc1c(-c2ccnn2C)cc(C(=O)NCc2ccc(S(C)(=O)=O)cn2)c(=O)n1-c1cccc(C(F)(F)F)c1`: the outcome in test [5] is “inactive”.
Still for that read-out and setting: for `CCN(CC)Cc1cc(Nc2ccnc3cc(Cl)ccc23)ccc1O` the value was “inactive”.
On to `CCN(c1cc(C#CCN2CCOCC2)cc(C(=O)NCc2c(C)cc(C)[nH]c2=O)c1C)C1CCC(N(C)CCOC)CC1` (configuration not stated), for which the results for the activity in test [1], in test [3] and in test [4] were 15%, -20.4% and 4.61%, respectively. Besides, the activity change, negative = inhibition in test [2] amounted to 3.71%.
